“And” between values parts separate entries of the source, which are not always exact repeats. Identical values can stand only once.
Assays:
[1] = biological target: Casein kinase I isoform gamma-2 (Homo sapiens) (UniProt P78368); conditions: at 1 µM
[2] = biological target: Casein kinase I isoform gamma-3 (Homo sapiens) (UniProt Q9Y6M4); conditions: at 0.1 µM
[3] = biological target: Casein kinase I isoform gamma-3 (Homo sapiens) (UniProt Q9Y6M4); conditions: at 1 µM
[4] = biological target: Cyclin-dependent kinase 1 (Homo sapiens) (UniProt P06493); conditions: at 0.1 µM
[5] = biological target: Cyclin-dependent kinase 1 (Homo sapiens) (UniProt P06493); conditions: at 1 µM
[6] = biological target: Cyclin-dependent kinase 2 (Homo sapiens) (UniProt P24941); conditions: at 0.1 µM
[7] = biological target: Cyclin-dependent kinase 2 (Homo sapiens) (UniProt P24941); conditions: at 1 µM
[8] = biological target: Cyclin-dependent kinase 2 (Homo sapiens) (UniProt P24941); conditions: at 0.1 µM; remark: listed apart in the source
[9] = biological target: Cyclin-dependent kinase 2 (Homo sapiens) (UniProt P24941); conditions: at 1 µM; remark: listed apart in the source
[10] = biological target: T1, CDK3/Cyclin E (Homo sapiens) (UniProt P24864+Q00526); conditions: at 0.1 µM
[11] = biological target: T1, CDK3/Cyclin E (Homo sapiens); conditions: at 1 µM
[12] = biological target: Cyclin-dependent kinase 4 (Homo sapiens) (UniProt P11802); conditions: at 0.1 µM
[13] = biological target: Cyclin-dependent kinase 4 (Homo sapiens) (UniProt P11802); conditions: at 1 µM
[14] = biological target: Cyclin-dependent kinase 5 (Homo sapiens) (UniProt Q00535); conditions: at 0.1 µM
[15] = biological target: Cyclin-dependent kinase 5 (Homo sapiens) (UniProt Q00535); conditions: at 1 µM
[16] = biological target: Cyclin-dependent kinase 6 (Homo sapiens) (UniProt Q00534); conditions: at 0.1 µM
[17] = biological target: Cyclin-dependent kinase 6 (Homo sapiens) (UniProt Q00534); conditions: at 1 µM
[18] = biological target: Dual specificity protein kinase CLK2 (Homo sapiens) (UniProt P49760); conditions: at 0.1 µM
[19] = biological target: Dual specificity protein kinase CLK2 (Homo sapiens) (UniProt P49760); conditions: at 1 µM
[20] = biological target: Dual specificity protein kinase CLK3 (Homo sapiens) (UniProt P49761); conditions: at 0.1 µM
Sequence of Dual specificity protein kinase CLK3 (Homo sapiens) (P49761 whole entry, looked up): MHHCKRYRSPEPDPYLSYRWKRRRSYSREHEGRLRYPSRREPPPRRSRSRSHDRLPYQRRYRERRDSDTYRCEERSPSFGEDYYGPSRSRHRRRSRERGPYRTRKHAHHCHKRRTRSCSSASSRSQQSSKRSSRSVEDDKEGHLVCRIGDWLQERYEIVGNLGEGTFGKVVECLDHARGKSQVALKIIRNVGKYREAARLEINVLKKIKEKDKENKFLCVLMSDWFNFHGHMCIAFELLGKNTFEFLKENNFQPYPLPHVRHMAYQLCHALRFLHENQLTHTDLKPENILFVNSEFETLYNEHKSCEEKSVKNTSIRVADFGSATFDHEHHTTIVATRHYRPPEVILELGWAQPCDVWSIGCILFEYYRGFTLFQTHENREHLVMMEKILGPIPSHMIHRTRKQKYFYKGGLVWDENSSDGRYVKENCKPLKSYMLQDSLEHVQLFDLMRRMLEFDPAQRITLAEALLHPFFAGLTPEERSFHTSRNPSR

Sequence of Casein kinase I isoform gamma-2 (Homo sapiens) (P78368 whole entry, looked up, canonical isoform): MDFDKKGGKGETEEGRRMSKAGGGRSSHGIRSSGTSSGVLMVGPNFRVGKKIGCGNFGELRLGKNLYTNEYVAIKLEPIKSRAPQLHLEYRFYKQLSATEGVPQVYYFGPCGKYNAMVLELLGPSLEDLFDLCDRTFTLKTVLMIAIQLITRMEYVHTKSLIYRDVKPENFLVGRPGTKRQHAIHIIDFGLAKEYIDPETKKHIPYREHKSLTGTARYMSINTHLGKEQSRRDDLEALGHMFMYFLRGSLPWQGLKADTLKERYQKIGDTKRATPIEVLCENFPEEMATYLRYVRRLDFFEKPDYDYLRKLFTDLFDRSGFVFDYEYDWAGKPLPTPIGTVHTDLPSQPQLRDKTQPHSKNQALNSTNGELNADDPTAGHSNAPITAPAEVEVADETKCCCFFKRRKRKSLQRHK
Sequence of Cyclin-dependent kinase 5 (Homo sapiens) (Q00535 whole entry, looked up): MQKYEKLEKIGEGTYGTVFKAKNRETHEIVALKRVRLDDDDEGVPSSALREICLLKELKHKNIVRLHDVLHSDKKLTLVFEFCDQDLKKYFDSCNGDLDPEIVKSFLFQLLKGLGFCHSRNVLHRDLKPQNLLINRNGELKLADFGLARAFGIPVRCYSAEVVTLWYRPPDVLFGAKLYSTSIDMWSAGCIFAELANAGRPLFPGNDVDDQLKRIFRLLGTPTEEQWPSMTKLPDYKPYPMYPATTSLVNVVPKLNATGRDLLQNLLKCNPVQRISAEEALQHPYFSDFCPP
Sequence of Cyclin-dependent kinase 4 (Homo sapiens) (P11802 whole entry): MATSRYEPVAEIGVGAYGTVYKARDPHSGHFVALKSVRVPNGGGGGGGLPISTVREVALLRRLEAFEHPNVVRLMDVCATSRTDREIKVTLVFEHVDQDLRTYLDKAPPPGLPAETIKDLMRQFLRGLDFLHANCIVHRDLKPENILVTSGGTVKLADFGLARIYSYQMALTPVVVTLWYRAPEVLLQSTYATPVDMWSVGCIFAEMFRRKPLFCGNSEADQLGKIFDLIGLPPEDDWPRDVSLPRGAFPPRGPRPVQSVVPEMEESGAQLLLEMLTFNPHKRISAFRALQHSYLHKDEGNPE
Sequence of Dual specificity protein kinase CLK2 (Homo sapiens) (P49760 whole entry, looked up): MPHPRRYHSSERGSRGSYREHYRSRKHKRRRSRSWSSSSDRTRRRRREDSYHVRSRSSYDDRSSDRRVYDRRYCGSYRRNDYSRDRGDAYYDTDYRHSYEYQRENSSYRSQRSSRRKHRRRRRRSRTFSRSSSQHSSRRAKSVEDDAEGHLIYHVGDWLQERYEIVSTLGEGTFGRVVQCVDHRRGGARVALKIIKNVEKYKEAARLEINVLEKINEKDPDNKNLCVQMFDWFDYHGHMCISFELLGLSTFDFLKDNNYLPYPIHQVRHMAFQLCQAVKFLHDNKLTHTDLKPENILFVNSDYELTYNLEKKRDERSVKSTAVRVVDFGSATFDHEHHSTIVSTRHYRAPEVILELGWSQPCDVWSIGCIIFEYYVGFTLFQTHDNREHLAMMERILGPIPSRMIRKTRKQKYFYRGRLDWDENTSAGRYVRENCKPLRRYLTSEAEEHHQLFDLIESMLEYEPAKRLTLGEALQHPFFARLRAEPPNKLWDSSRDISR
Sequence of Cyclin-dependent kinase 1 (Homo sapiens) (P06493 whole entry, looked up): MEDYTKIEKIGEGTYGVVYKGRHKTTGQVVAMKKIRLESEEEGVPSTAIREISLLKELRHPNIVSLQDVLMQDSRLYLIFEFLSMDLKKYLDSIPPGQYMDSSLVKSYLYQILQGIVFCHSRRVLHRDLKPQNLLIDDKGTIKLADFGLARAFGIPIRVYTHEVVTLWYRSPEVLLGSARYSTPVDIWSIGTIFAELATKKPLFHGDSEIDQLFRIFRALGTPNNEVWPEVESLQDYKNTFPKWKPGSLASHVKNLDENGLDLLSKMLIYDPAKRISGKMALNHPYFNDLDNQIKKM
T1 sequence (P24864 whole entry, looked up): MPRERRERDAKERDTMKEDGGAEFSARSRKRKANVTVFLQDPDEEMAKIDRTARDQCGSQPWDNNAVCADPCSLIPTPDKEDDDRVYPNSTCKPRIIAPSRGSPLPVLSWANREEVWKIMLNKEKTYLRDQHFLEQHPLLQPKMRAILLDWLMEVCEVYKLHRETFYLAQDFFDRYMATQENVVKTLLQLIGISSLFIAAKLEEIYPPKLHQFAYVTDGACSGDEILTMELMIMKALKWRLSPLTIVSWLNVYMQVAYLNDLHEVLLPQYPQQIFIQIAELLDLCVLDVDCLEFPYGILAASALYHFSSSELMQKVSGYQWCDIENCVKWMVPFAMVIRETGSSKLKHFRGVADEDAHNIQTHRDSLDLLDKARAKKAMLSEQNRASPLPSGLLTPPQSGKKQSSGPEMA
T1 sequence (Q00526 whole entry, looked up): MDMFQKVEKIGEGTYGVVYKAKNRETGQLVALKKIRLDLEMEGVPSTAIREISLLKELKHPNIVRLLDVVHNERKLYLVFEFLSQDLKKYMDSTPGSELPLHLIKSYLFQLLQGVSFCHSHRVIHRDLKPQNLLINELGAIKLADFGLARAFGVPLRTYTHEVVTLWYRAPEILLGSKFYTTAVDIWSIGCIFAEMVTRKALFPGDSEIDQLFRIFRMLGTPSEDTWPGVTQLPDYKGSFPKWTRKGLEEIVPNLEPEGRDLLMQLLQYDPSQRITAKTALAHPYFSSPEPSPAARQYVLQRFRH
Sequence of Cyclin-dependent kinase 6 (Homo sapiens) (Q00534 whole entry): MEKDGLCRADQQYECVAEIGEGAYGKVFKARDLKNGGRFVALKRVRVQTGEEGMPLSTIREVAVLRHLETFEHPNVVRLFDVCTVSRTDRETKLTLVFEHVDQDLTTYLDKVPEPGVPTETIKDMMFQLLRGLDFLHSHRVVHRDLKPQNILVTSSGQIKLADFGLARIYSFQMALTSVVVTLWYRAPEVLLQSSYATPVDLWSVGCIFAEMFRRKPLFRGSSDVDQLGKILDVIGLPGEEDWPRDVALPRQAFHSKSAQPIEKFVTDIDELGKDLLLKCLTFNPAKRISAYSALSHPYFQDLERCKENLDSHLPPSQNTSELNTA
Sequence of Casein kinase I isoform gamma-3 (Homo sapiens) (Q9Y6M4 whole entry, looked up, canonical isoform): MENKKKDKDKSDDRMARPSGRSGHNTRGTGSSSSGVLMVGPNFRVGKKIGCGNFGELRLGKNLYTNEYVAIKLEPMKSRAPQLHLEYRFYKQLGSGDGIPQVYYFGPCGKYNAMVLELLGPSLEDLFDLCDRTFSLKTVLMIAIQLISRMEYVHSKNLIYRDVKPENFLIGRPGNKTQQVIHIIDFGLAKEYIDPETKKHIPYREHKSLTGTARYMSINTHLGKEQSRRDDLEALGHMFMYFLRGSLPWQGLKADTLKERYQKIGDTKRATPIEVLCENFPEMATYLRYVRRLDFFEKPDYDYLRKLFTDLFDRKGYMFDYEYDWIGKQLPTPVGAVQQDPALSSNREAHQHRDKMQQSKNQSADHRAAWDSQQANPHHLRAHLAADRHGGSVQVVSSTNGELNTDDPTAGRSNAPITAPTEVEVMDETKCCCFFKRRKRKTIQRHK

CCS(=O)(=O)c1ccc(OC)c(Nc2ncc(-c3cccc(F)c3)o2)c1
inhibition [1]: 4.64%
inhibition [2]: 3.7%
inhibition [3]: 4.58%
inhibition [4]: 1.72%
inhibition [5]: 0.96%
inhibition [6]: 3.74%
inhibition [7]: 4.31%
inhibition [8]: 4.05%
inhibition [9]: 5.69%
inhibition [10]: -0.92%
inhibition [11]: -2.15%
inhibition [12]: 2.69%
inhibition [13]: 4.19%
inhibition [14]: 0.21%
inhibition [15]: 1.39%
inhibition [16]: 3.05%
inhibition [17]: 1.82%
inhibition [18]: 13%
inhibition [19]: 63.1%
inhibition [20]: 2.49%

c1cnn2ncc(-c3ccnc(NCCCN4CCOCC4)n3)c2c1
inhibition [1]: 5.14%
inhibition [2]: 1.77%
inhibition [3]: 4.33%
inhibition [4]: 1.53%
inhibition [5]: 13.9%
inhibition [6]: 1.1%
inhibition [7]: 5.75%
inhibition [8]: 5.32%
inhibition [9]: 5.99%
inhibition [10]: 0.96%
inhibition [11]: -0.22%
inhibition [12]: 2.24%
inhibition [13]: 7.97%
inhibition [14]: 0.21%
inhibition [15]: 2.95%
inhibition [16]: -1.7%
inhibition [17]: 2.95%
inhibition [18]: 1.77%
inhibition [19]: 6.81%
inhibition [20]: 0.39%

Cn1c(-c2nonc2N)nc2cnccc21
inhibition [1]: 3.42%
inhibition [2]: 1.53%
inhibition [3]: 2.15%
inhibition [4]: 1.15%
inhibition [5]: 4.4%
inhibition [6]: 2.01%
inhibition [7]: 11.2%
inhibition [8]: 3.69%
inhibition [9]: 11.6%
inhibition [10]: 6.05%
inhibition [11]: 2.12%
inhibition [12]: 1.95%
inhibition [13]: 3.9%
inhibition [14]: 1.09%
inhibition [15]: 7.18%
inhibition [16]: -4.08%
inhibition [17]: 1.64%
inhibition [18]: 2.9%
inhibition [19]: 10.3%
inhibition [20]: 1%

Fc1ccc(Nc2nccc(-c3c(-c4ccc(C(F)(F)F)cc4)nn4ncccc34)n2)cc1F
inhibition [1]: 4.13%
inhibition [2]: 3.32%
inhibition [3]: 3.74%
inhibition [4]: -0.65%
inhibition [5]: 0.76%
inhibition [6]: 1.15%
inhibition [7]: -0.44%
inhibition [8]: 3.94%
inhibition [9]: 3.93%
inhibition [10]: 0.39%
inhibition [11]: -0.37%
inhibition [12]: 2.28%
inhibition [13]: 2.36%
inhibition [14]: 0.28%
inhibition [15]: 0.64%
inhibition [16]: 1.44%
inhibition [17]: 1.37%
inhibition [18]: 2.15%
inhibition [19]: 1.63%
inhibition [20]: 2.2%

Cc1ccc(-c2cc3c(NC(=O)C4CC4)ncnc3o2)cc1
inhibition [1]: 5.03%
inhibition [2]: 2.01%
inhibition [3]: 3.1%
inhibition [4]: 0.77%
inhibition [5]: 3.16%
inhibition [6]: 1.63%
inhibition [7]: 0.2%
inhibition [8]: 4.69%
inhibition [9]: 6.42%
inhibition [10]: 1.4%
inhibition [11]: -0.64%
inhibition [12]: 3.36%
inhibition [13]: 4.97%
inhibition [14]: 1.87%
inhibition [15]: 3.17%
inhibition [16]: 1.55%
inhibition [17]: 3.23%
inhibition [18]: -0.87%
inhibition [19]: 6.08%
inhibition [20]: 2.11%

CS(=O)(=O)CCNCc1ccc(-c2ccc3ncnc(Nc4ccc(OCc5ccccc5)cc4)c3c2)o1
inhibition [1]: 2.81%
inhibition [2]: 2.43%
inhibition [3]: 1.23%
inhibition [4]: 0.68%
inhibition [5]: -4.99%
inhibition [6]: 1.6%
inhibition [7]: 2.53%
inhibition [8]: 2.45%
inhibition [9]: 3.9%
inhibition [10]: -1.1%
inhibition [11]: -0.81%
inhibition [12]: 1.16%
inhibition [13]: 2.98%
inhibition [14]: 0.58%
inhibition [15]: 2.07%
inhibition [16]: -1.55%
inhibition [17]: 1.12%
inhibition [18]: 0.03%
inhibition [19]: 0.73%
inhibition [20]: 0.41%

NS(=O)(=O)c1cccc(N/C=C2\C(=O)Nc3ccccc32)c1
inhibition [1]: 12.7%
inhibition [2]: 5.4%
inhibition [3]: 14%
inhibition [4]: 2.85%
inhibition [5]: 7.45%
inhibition [6]: 4.87%
inhibition [7]: 8.39%
inhibition [8]: 5.07%
inhibition [9]: 16%
inhibition [10]: 4.56%
inhibition [11]: 11.3%
inhibition [12]: 5.5%
inhibition [13]: 18.1%
inhibition [14]: 2.87%
inhibition [15]: 16.5%
inhibition [16]: 2.67%
inhibition [17]: 55.6%
inhibition [18]: 2.13%
inhibition [19]: 13.7%
inhibition [20]: 1.92%

CS(=O)(=O)Nc1ccc(-c2cc(-c3ccccc3)cc(C(N)=O)c2N)cc1
inhibition [1]: 0.9%
inhibition [2]: 2.42%
inhibition [3]: 0.43%
inhibition [4]: 0.06%
inhibition [5]: -0.25%
inhibition [6]: 0.21%
inhibition [7]: 1.06%
inhibition [8]: 0.2%
inhibition [9]: 1.37%
inhibition [10]: -0.04%
inhibition [11]: -1.91%
inhibition [12]: 0.62%
inhibition [13]: 1.63%
inhibition [14]: 0.11%
inhibition [15]: 0.2%
inhibition [16]: -0.52%
inhibition [17]: -0.55%
inhibition [18]: 0.11%
inhibition [19]: 2.34%
inhibition [20]: 0.2%

COc1cccc(Nc2nccc(-c3cnn4ncccc34)n2)c1
inhibition [1]: 47.2%
inhibition [2]: 3.61%
inhibition [3]: 38.6%
inhibition [4]: 63.9%
inhibition [5]: 79.2%
inhibition [6]: 72.8%
inhibition [7]: 105%
inhibition [8]: 64.7%
inhibition [9]: 78.6%
inhibition [10]: 42.2%
inhibition [11]: 91.4%
inhibition [12]: 56.5%
inhibition [13]: 76.9%
inhibition [14]: 59.3%
inhibition [15]: 78%
inhibition [16]: 49.5%
inhibition [17]: 80.5%
inhibition [18]: 93.9%
inhibition [19]: 98.2%
inhibition [20]: 23.2%

CC(C)c1ccc(-c2cc(-c3c[nH]nc3-c3ccccn3)ccn2)cc1
inhibition [1]: 1.17%
inhibition [2]: -0.24%
inhibition [3]: 3.43%
inhibition [4]: -0.07%
inhibition [5]: 2.01%
inhibition [6]: 1.87%
inhibition [7]: -0.02%
inhibition [8]: 1.12%
inhibition [9]: 1.4%
inhibition [10]: -1.25%
inhibition [11]: -1.28%
inhibition [12]: 1.25%
inhibition [13]: 1.46%
inhibition [14]: 0.18%
inhibition [15]: 0.36%
inhibition [16]: -1.5%
inhibition [17]: 1.16%
inhibition [18]: 0.9%
inhibition [19]: -0.14%
inhibition [20]: 0.15%

Nc1ncnc2occ(-c3ccc(NC(=O)Nc4cc(C(F)(F)F)ccc4F)cc3)c12
inhibition [1]: 4.53% and -0.27%
inhibition [2]: 0.69% and 0.19%
inhibition [3]: 6.26% and 0.91%
inhibition [4]: 2.66% and 1.33%
inhibition [5]: 11.4% and 4.55%
inhibition [6]: 2.5% and 0.72%
inhibition [7]: 13.5% and 5.32%
inhibition [8]: 2.09% and 0.45%
inhibition [9]: 15.5% and 5.95%
inhibition [10]: 1.13% and 2.46%
inhibition [11]: 26.3% and 17%
inhibition [12]: 2.18% and -1.12%
inhibition [13]: 7.72% and 1.95%
inhibition [14]: 2.15% and 1.3%
inhibition [15]: 10.4% and 4.77%
inhibition [16]: 2.49% and -1.62%
inhibition [17]: 6.94% and -0.12%
inhibition [18]: -0.16% and 0.05%
inhibition [19]: 2.32% and 0.92%
inhibition [20]: -0.08% and 0.74%

Cc1cc(O)cc(C)c1/C=C/c1cncc(C(N)=O)c1
inhibition [1]: 2.37%
inhibition [2]: 2.87%
inhibition [3]: 2.49%
inhibition [4]: 0.12%
inhibition [5]: 1.3%
inhibition [6]: 1.56%
inhibition [7]: 1.98%
inhibition [8]: 2.51%
inhibition [9]: 3.29%
inhibition [10]: -0.91%
inhibition [11]: 1.41%
inhibition [12]: 2.84%
inhibition [13]: 3.26%
inhibition [14]: 0.63%
inhibition [15]: 1.61%
inhibition [16]: 3.58%
inhibition [17]: 4.03%
inhibition [18]: -0.7%
inhibition [19]: 2.41%
inhibition [20]: 1.21%

Source: ChEMBL document CHEMBL1961873, “Compounds: GSK PKIS; Assays: Nanosyn kinase panel” (2012)
